# This is a sample that favours compounds with a hit; in the whole collection about 19% have one here.
# TDP1 cell CPT: growth inhibition of DT40 Tdp1-/-;hTDP1 cells with camptothecin (screen for TDP1 inhibitors); chicken DT40 Tdp1-/-;hTDP1 cells + 20 nM CPT, ATP luminescence, 48 h; Potency, µM (doses to about 46.2 µM), for the others: top-dose activity change, negative = growth inhibition, usual class: inhibitors; actives 12% (n = 420,000); AID 686979; note: potency is the fitted concentration of half-maximal effect; % is set by controls: 0 for no effect and ±100 for the full control effect; nearly all actives have a fitted effect of over 55% in size
#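 Chicken DT40 Tdp1-/- cells complemented with human TDP1, 400 cells/well, exposed to compounds plus 20 nM camptothecin for at least 48 h at 37 C; viability read as ATP content by CellTiter-Glo luminescence.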
# TDP1 cell noCPT: qHTS for Inhibitors of human tyrosyl-DNA phosphodiesterase 1 (TDP1): qHTS in cells in absence of CPT; actives 15% (n = 420,000); Potency, µM (top dose mostly 46.2 µM), without a hit: top-dose activity change, negative = growth inhibition, actives largely listed as inhibitors; DT40 Tdp1-/- hTDP1 cells, no CPT, ATP luminescence, 48 h; note: potency is the fitted concentration of half-maximal effect; % is set by controls: 0 for no effect and ±100 for the full control effect; nearly all actives have a fitted effect of over 55% in size
#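 Compound effects on proliferation are scored in DT40 Tdp1-/-;hTDP1 cells in the absence of CPT. ATP levels (CellTiter-Glo luminescence) are recorded after a ≥48 hr, 37 °C incubation.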
# MCF10A rerep: inducers of DNA re-replication in MCF 10A breast cells; MCF 10A DNA re-replication, Hoechst nuclear intensity, 48 h; Potency, µM (series often up to 46.1 µM), without a hit: at the highest dose activity, positive = re-replication, hits mostly activators; actives 2.9% (n = 350,000); AID 624296; note: potency is the fitted concentration of half-maximal effect; % of control where 0% means no effect; nearly all actives have a fitted effect of over 50% in size
# IL1B secr inh: inflammasome signaling inhibition, IL-1 beta readout; actives 4.7% (n = 360,000); activity change, % at 57.5 µM; THP-1 LPS/ATP IL-1B secretion, AlphaLISA, 16 h; hits give low values; AID 743279; in the data active = activity change below about -50%; inconclusive = mostly about -30% to -49%; note: % is set by controls: 0 for no effect and ±100 for the full control effect
#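 THP-1 cells pretreated 1 hr with compounds (up to 57.5 uM final), then stimulated with LPS (250 ng/mL final) plus ATP (1.25 mM final); secreted IL-1B measured by AlphaLISA after 16 hr, decreased signal indicating inhibition.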
# Chronic BCR inh: inhibitors of chronic active B-cell receptor signaling | ABC-DLBCL IkBa-CBG/CBR reporter, luminescence ratio, 4 h | Potency, µM (titrated, usually from 46.1 µM), for inactives: top-dose activity change, negative = inhibition, usual class: inhibitors | actives 0.05% (n = 340,000); active = well fitted inhibition curve with a large enough effect in the signal ratio, with a control signal flat, not every such curve was filed as active; inconclusive = small, poorly fitted or top-dose-only effect, or effect the other way, or a change in a side signal; the % refers to the signal ratio;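 note: potency is the fitted concentration of half-maximal effect; plate controls were basal doxycycline-induced cells for no effect and cells given 10 µM MG132 for full effect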
#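 TMD8 human ABC-DLBCL cells with doxycycline-inducible IκBα–green luciferase fusion and unfused red luciferase, in 0.5% FBS medium; compounds up to 46 uM, 4 h at 37C. Green/red luminescence ratio, filter-overlap corrected, fitted to concentration-response curves.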
# SW480 rerep: induces DNA re-replication in SW480 colon adenocarcinoma cells; AID 624297; Potency, µM (series often up to 46.1 µM), for inactives: top-dose re-replication activation, actives largely listed as activators; SW480 DNA re-replication, Hoechst DNA content imaging, 48 h; actives 1.8% (n = 340,000); note: potency is the fitted concentration of half-maximal effect; % of control where 0% means no effect; nearly all actives have a fitted effect of over 55% in size
#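 Readout is total intensity of Hoechst-stained nuclei, excited at 405 nm and collected at 500-530 nm. Compound treatment lasted 48 hr at 37 C in 5% CO2 before staining.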
# Starred values were filed as active, the others as inactive; i = inactive; ? = inconclusive; · = not tested or not shown; [ ] = dose if it differs, or a comment. Unless noted, calls come from the whole dose curve; as a rule, active = well fitted curve in the direction sought with a large enough effect; inconclusive = small, poorly fitted or top-dose-only effect, or another doubt; inactive = no such curve, though single readings can be large; an effect the other way counts as inactive or inconclusive.
SMILES,TDP1 cell CPT,TDP1 cell noCPT,MCF10A rerep,IL1B secr inh,Chronic BCR inh,SW480 rerep
O=C(Nc1ccccc1Br)c1ccccc1-c1ccccc1,5.8µM*,6.5µM*,13µM*,13,?,16µM*
COc1ccc(C2NC(=O)N(C)C3=C2C(=O)N(c2ccc(C)cc2)C3)cc1 (stereo not drawn),9%,0%,·,·,·,·
CCn1c(=O)c2sccc2n(Cc2ccc(C)cc2)c1=O,-20%,-22%,-8%,8,0%,-4%
Cn1c(=O)c(=O)n(C)c2cc(S(=O)(=O)Nc3ccc(Cl)c(C(F)(F)F)c3)ccc21,-13%,-2%,·,·,·,·
Nc1nc2ncccc2cc1C(=O)NCCc1cccs1,23µM*,13µM*,·,3,·,·
COc1ccc([C@H]2CC(=O)C=C(c3ccc(O)cc3)C2)cc1OC,?,21µM*,0%,-17,?,7%[9.22 µM]
Cn1ncc2cc3c(Nc4ccc(Cl)cc4)cccc3nc21,21µM*,12µM*,·,-25,·,·
O=C(CSc1c2c(nc3ccc(Cl)cc13)CCCC2)NCc1ccccc1Cl,15µM*,23µM*,·,·,·,·
COC(=O)c1sc(-c2ccc(C(C)(C)C)cc2)cc1NC(=O)c1ccccc1C(=O)O,?,?,?,2,?,2%
CCCCNc1ncnc2[nH]ncc12,?,-22%,?,4,·,9%
CCOc1ccc(NC(=O)CN(C)C(=O)c2sc3ccccc3c2Cl)cc1OCC,-27%,?,10%,4,?,-1%
O=C(COC(=O)[C@@H]1CC(O)CN1S(=O)(=O)c1ccc(Cl)cc1)NC(=O)NCc1ccccc1 (stereo partly drawn),-2%,5%,-2%,2,-2%,2%
Cc1ccc(Cl)cc1NC(=S)N(CCCN1CCN(C)CC1)Cc1cccs1,1%,-16%,18%,-9,4%,3%
CCOc1ccc(NC(=O)Nc2ccccc2SC)cc1,?,23µM*,10%,?,?,-3%
NS(=O)(=O)c1ccc(CCNC(=O)CCCOc2ccccc2)cc1,-14%,?,25%,9,-1%,1%
O=C(CCC(=O)c1cccs1)NCc1cccc(C(F)(F)F)c1,-7%,3%,9%,10,7%,-2%
CCN(CC)S(=O)(=O)c1ccc(C)c(NC(=O)/C=C/c2cccs2)c1,21µM*,13µM*,12%,?,-3%,7%
CN1CCN(CCCN2c3ccccc3Sc3ccc(S(=O)(=O)N(C)C)cc32)CC1,16µM*,23µM*,?,-106*,?,-38%
COc1ccc(-n2c(=O)cnc3cnc(Nc4ccccc4)nc32)cc1,?,-20%,·,·,·,·
COc1ccc(CN2CCC(CO)(Cc3cccc(C(F)(F)F)c3)CC2)cc1Cn1cccn1,?,18µM*,?,-75*,?,?
CC1=CN2C(=N)/C(=C/c3ccc(C)o3)C(=O)N=C2S1,2%,-5%,2%,11,?,-2%
CCc1nc2cc(C(=O)NC3CCS(=O)(=O)C3)cc(NC(=O)c3ccccc3OC)c2n1C (stereo not drawn),-3%,-8%,·,·,·,·
CC(=O)c1c(C)[nH]c(C(=O)OCc2csc(CC(=O)Nc3ccccc3C)n2)c1C,18µM*,9.2µM*,3%,-11,?,?
Cc1ccc2nc(C3CCCCC3)c(Cc3ccccc3C(F)(F)F)n2c1,-102%,16µM*,·,-6,·,·
CC1CCCC(NC(=O)C2CCCN2S(=O)(=O)c2cccc3nsnc23)C1C (stereo not drawn),?,15µM*,2%,-3,-23%,0%
CCC(=O)N1N=C(c2ccccc2)CC1c1ccccc1 (stereo not drawn),-2%,-17%,2%,-5,?,-55%

# Bioassay records (PubChem)
